Assay outcomes deposited in PubChem by several laboratories.
Hits are enriched below; roughly 3.6% of the tested compounds scored in any of these assays.
HSP90 inh: HSP90 inhibitors, primary screen, cell lysate, luminescence; Rabbit reticulocyte lysate, luciferase refolding luminescence, 3 h; Heat shock protein HSP 90 (rabbit reticulocyte lysate; luciferase refolding); AID 1789, 2009; inhibition, % at 5.6 µM; 0.91% of 290,000 active;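 active = inhibition above the screen-wide mean plus 3 SD, computed separately per campaign, cut at about 16% in these data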;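 note: inhibitors lower the luminescence because luciferase stays unfolded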
Mdm2 MdmX PPI: inhibitors of human Mdm2-MdmX association, primary screen, cell-based, luminescence, split luciferase, SaOS-2, uHTS. Protein Mdm4 (Homo sapiens) + E3 ubiquitin-protein ligase Mdm2 (Homo sapiens), …. SaOS-2 split-luciferase Mdm2/MdmX complementation. inhibition, % at 8 µM. 3% of 330,000 active. AID 485346, 2010;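 active = inhibition of at least 50% at 8 µM in the primary screen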
CF NFkB block: inhibitors of PAF-induced NF-kB signaling, primary screen, cell-based, GFP fluorescence, uHTS; KKLEB NF-kB-GFP reporter, GFP fluorescence overnight; inhibition, % at 5 µM; 0.86% of 360,000 active; AID 588850, 2011;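 active = at least 50% inhibition at 5 µM, scaled per plate between neutral and stimulator controls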;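 note: PAF is a Pseudomonas aeruginosa culture filtrate used as stimulus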
KKLEB cytotox: cytotoxicity in KKLEB CF airway cells, primary screen, cytotoxicity control for CF NF-kB inhibitor project, cell-based, uHTS, fluorescence assay plates | KKLEB CF airway cells viability, ATPlite luminescence, overnight; active compounds read low; cells stimulated with P. aeruginosa culture filtrate | activity change (cytotoxicity), % at 5 µM | 0.36% of 360,000 active;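 active = corrected activity change at or below -50% at 5 µM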
Peg3 promoter: Peg3 promoter-driven luciferase inhibitors, primary screen, cell-based, HeLa, luciferase luminescence; inhibition, % at 20 µM; HeLa PEG-Prom luciferase reporter, overnight; 1.7% of 360,000 active;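 active = inhibition of at least 50% at 20 µM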
LGR2 inh: inhibitors of bursicon-induced LGR2 CRE-luciferase signal, primary screen, cell-based, HEK293, CRE-luciferase reporter, bursicon stimulation | Drosophila bursicon receptor LGR2 (rickets) | bursicon-stimulated, 4 h | inhibition, % at 9.99 µM | 0.35% of 380,000 active;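 active = drop in luminescence signal, shown as inhibition above about 50% in the replicate tests, limit read from the data, passing the limit was not always enough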;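 note: agonist challenge used bursicon conditioned medium at about half maximal strength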
HSP90 confirm: HSP90 inhibitors, confirmation, cell lysate, luminescence; inhibition, % at 5.9 µM; 64% of 2,300 active; shares compounds with HSP90 inh; rabbit reticulocyte lysate, luciferase refolding luminescence, 3 h; in the data active = inhibition above about 18%
FLuc counter: firefly luciferase inhibitors, HSP90 counter-screen, confirmation, artefact control for HSP90 inhibitor project, biochemical, luminescence, triplicate; shares compounds with HSP90 inh; purified native firefly luciferase; inhibition, % at 5.9 µM; 48% of 2,300 active; AID 1847, 2009;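 active = inhibition above the mean inhibition of all tested sample wells plus 3 SD, cut at about 10% in these data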
Target sequence (P08659 whole entry, looked up): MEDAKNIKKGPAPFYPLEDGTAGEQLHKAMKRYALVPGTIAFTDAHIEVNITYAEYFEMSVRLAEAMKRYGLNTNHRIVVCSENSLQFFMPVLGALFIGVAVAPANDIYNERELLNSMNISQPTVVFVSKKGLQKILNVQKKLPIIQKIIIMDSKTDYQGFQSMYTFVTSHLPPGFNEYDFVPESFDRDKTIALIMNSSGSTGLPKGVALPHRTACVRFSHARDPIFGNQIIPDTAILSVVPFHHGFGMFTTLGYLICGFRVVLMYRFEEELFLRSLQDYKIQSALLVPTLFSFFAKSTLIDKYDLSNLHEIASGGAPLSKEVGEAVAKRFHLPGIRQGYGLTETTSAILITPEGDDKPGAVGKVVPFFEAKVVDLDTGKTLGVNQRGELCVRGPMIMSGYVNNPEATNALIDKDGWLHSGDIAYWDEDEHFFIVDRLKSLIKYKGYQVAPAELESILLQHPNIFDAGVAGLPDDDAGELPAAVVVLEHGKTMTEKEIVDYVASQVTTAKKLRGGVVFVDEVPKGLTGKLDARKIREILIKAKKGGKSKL
Numbers stand for hits; . = inactive; ? = inconclusive; / = not tested or not shown.

SMILES	HSP90 inh	Mdm2 MdmX PPI	CF NFkB block	KKLEB cytotox	Peg3 promoter	LGR2 inh	HSP90 confirm	FLuc counter
O=C(O)C1CC=CCC1C(=O)Nc1ccc2c(c1)OCCO2 (configuration not stated)	38	.	.	.	.	/	.	.
O=C1C(Nc2ccc(O)cc2)=C/C(=N/S(=O)(=O)c2cccs2)c2ccccc21	73	/	93	-65	106	100	91	.
NNc1ccc2c(C(F)(F)F)cc(C(F)(F)F)nc2n1	.	.	.	.	.	.	/	/
CC(C)[C@@H](N)C(=O)NC[C@H]1O[C@@H](n2cnc3c(=O)[nH]c(N)nc32)[C@H](O)[C@@H]1O	/	/	.	.	.	.	/	/
COc1ccc(CCNc2nc(-c3sc(N)nc3C)cs2)cc1OC	29	.	.	.	.	/	.	.
CNC[C@H]1Oc2ccc(NS(=O)(=O)c3ccc(F)cc3)cc2C(=O)N([C@H](C)CO)C[C@@H]1C	/	/	/	/	/	.	/	/
N#CC1=C2C=CC=CN2CC1=O	20	.	.	.	.	/	.	.
COc1ccc(Nc2nc(-c3sc(N)nc3C)cs2)cc1	30	.	.	.	.	/	.	.
CCn1c(=O)c2cc(C(=O)NC(C)C)sc2c2ccccc21	.	.	.	.	.	.	/	/
CCOc1ccc(/C=C2\CCc3ccccc3C2=O)cc1	35	.	.	.	.	?	44	73
Cc1ccc(C(=O)Nc2ccc3c(c2)OCO3)cc1	66	.	.	.	.	/	52	38
Cc1cc(N/N=C\c2ccccc2)nc(-c2ccccc2O)n1	.	.	.	.	.	.	/	/
O=C(c1ccncc1)N1CC[C@H]2[C@H](CO)Nc3ccc(-c4ccccc4)cc3[C@H]21	/	/	/	/	/	.	/	/
CC#CC[N+](C)(C)CCCCCCCCCC	.	.	.	.	.	/	/	/
CC(=O)N1[C@@H]2c3cccc(=O)n3C[C@@H]2[C@@H](CO)[C@@H]1C(=O)N[C@H](C)c1ccccc1	/	/	/	/	/	.	/	/
CCN1C(=O)CSc2ccc(C(=O)NC3CCCCC3)cc21	.	.	.	.	.	.	/	/
COc1ccc2c3c([nH]c2c1)[C@@H](CO)N(C(=O)C1CC1)CC31CCN(S(C)(=O)=O)CC1	/	/	/	/	/	.	/	/
COc1ccccc1CCC(=O)OCC(=O)c1c(N)n(CC(C)C)c(=O)n(C)c1=O	/	.	.	.	.	.	/	/
CC(=O)N(/N=C1\Sc2ccccc2C1=O)c1ccccc1C	34.9	.	.	.	.	/	73.8	.
C[C@@H]1CN([C@@H](C)CO)C(=O)c2cc(NS(=O)(=O)c3ccc(F)cc3)ccc2O[C@@H](C)CCCCO[C@@H]1CN(C)C(=O)Nc1ccc(F)cc1	/	/	/	/	/	.	/	/
c1ccc2c(C3=NNC(=NC4CC4)SC3)c[nH]c2c1	19	.	.	.	.	58	61	38
CCOc1ccc(C(=O)Nc2ccc3c(c2)OCCO3)cc1	22	.	.	.	.	.	37	16
Cc1c(/C(O)=C2/C(=O)C(=O)N(CCN3CCOCC3)C2c2cccs2)cnn1-c1ccccc1 (configuration not stated)	45	.	.	.	.	/	47	40
C/C(=N\NC(=O)c1cc2ccccc2cc1O)c1cccs1	22	.	.	.	.	.	34	38
COc1ccc2c3c(n(C)c2c1)[C@H](CO)N(Cc1ccc2c(c1)OCO2)CC31CN(C(C)=O)C1	/	/	/	/	/	.	/	/
SMILES	HSP90 inh	Mdm2 MdmX PPI	CF NFkB block	KKLEB cytotox	Peg3 promoter	LGR2 inh	HSP90 confirm	FLuc counter
CC(=O)c1ccccc1OCCCN1CCCCC1	28	.	.	.	.	/	.	.
COc1ccc(-c2cc3nc(C)cc(N)n3n2)cc1	42.0	.	.	.	.	/	61.1	41.1
O=C(O)CC1SC(N/N=C/c2ccc(Br)cc2)NC1=O (configuration not stated)	17	.	.	.	.	.	24	.
Nc1nc(N)c2cc(CNc3ccc(Cl)c(Cl)c3)ccc2n1	/	/	.	.	110	107	/	/
COc1ccc(CCC(=O)OCC(=O)c2c(N)n(CC(C)C)c(=O)n(C)c2=O)cc1	18	.	.	.	.	.	.	.
CN(C)C(=O)c1ccc(-c2ccc3c(c2)[C@H]2[C@H](CCN2C(=O)C2CC2)[C@@H](CO)N3C)cc1	/	/	/	/	/	.	/	/
Cc1nc(SC(C(N)=O)c2ccccc2)c(C#N)c(C)c1C (configuration not stated)	.	.	.	.	.	.	/	/
O=C(O)c1ccc(NC2=C/C(=N/S(=O)(=O)c3ccccc3)c3ccccc3C2=O)cc1	86	.	89	.	.	99	93	.
O=C(O)C(=O)/C(=C\c1ccc(Cl)cc1)c1ccc2ccccc2n1	22	.	.	.	.	.	.	.
O=C(CSc1ccc(Cl)cc1)NC1CCCC1	.	.	.	.	.	/	/	/
O=C(CN1CCOCC1)N[C@H]1CC[C@@H](CCNC(=O)C2CCC2)O[C@H]1CO	/	/	/	/	/	.	/	/
Cc1ccc(CC(=O)N/N=C/c2ccc3c(c2)OCO3)cc1	20	.	.	.	.	.	.	.
COc1ccc(C2=NS(=O)(=O)N(C)C(C(=O)Nc3ccc(C)cc3)=C2)cc1	.	.	.	.	.	.	/	/
O=C(C[C@@H]1CC[C@@H](NC(=O)Nc2cc(F)ccc2F)[C@@H](CO)O1)Nc1ccc(-c2ccccc2)cc1	/	/	/	/	/	.	/	/
CCN(CC)c1ccc(/C=N/N(c2ccccc2)c2ccccc2)c(O)c1	.	.	.	.	.	.	/	/
O=C(c1ccccc1)c1ccc(OCC(O)CNCc2ccc(F)cc2)cc1 (configuration not stated)	.	/	.	.	.	.	/	/
Cc1ccc(C(=O)Nc2ccc3c(c2)OCCO3)c(Cl)c1	59	.	.	.	.	82	75	68
